Structures are written as SMILES. Results filed as inconclusive are left out. Entries that show only a call come without a potency. Active and inactive are the calls of the source. Calls follow the shape of the dose curve; as a rule, active = well fitted cell-killing curve with a large enough effect in the repeat runs; inconclusive = weak or mixed curves, or effect the other way; inactive = flat fitted curve, though single readings scatter.

The assay is described as follows: qHTS RealTime-Glo MT Cell Viability Assay in HepG2 cells - 40 hour (AID 1224870). Also: nearly all actives have a fitted effect of over 50% in size. To be noted: RealTime-Glo luminescence; series mostly up to 76.8 µM. The text has this:
National Center for Advancing Translational Sciences [NCATS]
NIH Chemical Genomics Center [NCGC]
U.S. Environmental Protection Agency [EPA]
National Institutes of Environmental Health Sciences [NIEHS]
National Toxicology Program [NTP]
U.S. Food and Drug Administration [FDA]
Measure of cell viability is critical in the cell-base assay. Analysis of cell viability is necessary for the characterization of cell responses to cytotoxic drugs and environmental stress. A RealTime-Glo MT Cell Viability Assay to monitor cell viability in real time of continues cell culture during 40 hours of compound treatment was used to screen Tox21 10K library compounds in HepG2 cells. The RealTime-Glo MT Cell Viability Assay is a nonlytic, homogeneous, bioluminescent method to measure cell viability in real time using a simple, plate-based method. The assay involves adding NanoLuc luciferase and a cell-permeant prosubstrate to cells in culture. Viable cells reduce the proprietary prosubstrate to generate a substrate for NanoLuc luciferase. This substrate diffuses from cells into the surrounding culture medium, where it is rapidly used by the NanoLuc Enzyme to produce a luminescent signal. The signal correlates with the number of viable cells, making the assay well suited for cytotoxicity studies.
Tox21 Assay Protocol Summary:
The mixture of HepG2 cell suspension and reagents were dispensed at 600cells/6 ul/well in 1536-well tissue culture treated black solid bottom plates using a Multidrop dispenser. After the assay plates were incubated at a 37 C/5% CO2 incubator for 5 hours, 23 nL of compounds dissolved in DMSO, positive and negative controls was transferred to the assay plate by a pintool work station. The plates were incubated at 37 C for 40 hours. The luminescence intensity were measured at 0h, 8h, 16h, 24h, 32h and 40h time points using ViewLux plate reader during compound treatment.
In general terms: Quantitative high-throughput screening tests each substance at several concentrations.
With `O=C(Oc1ccccc1)c1ccc(O)cc1`, the Potency entry is “inactive”.
The entry for `Clc1ccc(Cl)c(Cl)c1Cl` is “inactive”; for `Oc1c(Cl)cc(Cl)c(Cl)c1Cl` it is “inactive”; for `C=C(C#N)C(=O)OCC` it is “inactive”.
Take `CCc1ccc(O)cc1`: the Potency result is “inactive”.
The entry for `CCCCOCCO` is “inactive”.
In the case of `COC(=O)Nc1nc2ccc(Sc3ccccc3)cc2[nH]1`, the Potency result was “inactive”.
The entry for `C=C1C2CCC(C2)C1(C)C` (stereo not given) is “inactive”; for `O=C1N=C(O)CN1/N=C/c1ccc(-c2ccc([N+](=O)[O-])cc2)o1` it is “inactive”; for `CCOC(=O)[C@H](CCc1ccccc1)N[C@@H](C)C(=O)N1Cc2ccccc2C[C@H]1C(=O)O` it is “inactive”.
In the case of `CCOC(=O)C1OC1c1ccccc1` (stereo not given) it was “inactive”; in that of `C=CC(=O)OCCCCCCCC(C)C`, “inactive”; in that of `CCCCC(CC)COC(=O)/C=C\C(=O)OCC(CC)CCCC` (stereo not given), “inactive”.
In the case of `c1ccc2ccccc2c1` it was “inactive”; in that of `CS(=O)(=O)c1ccc([C@@H](O)[C@@H](CO)NC(=O)C(Cl)Cl)cc1`, “inactive”.
For the compound `CC1=C(CC(=O)O)c2cc(F)ccc2/C1=C\c1ccc(S(C)=O)cc1` (stereo not given), the Potency result was “inactive”.
In the case of `CCCCC(CC)C(=O)OCCOCCOCCOC(=O)C(CC)CCCC` (stereo not given) it was “inactive”; in that of `CN(C)c1cccc(O)c1`, “inactive”.
In the case of `C=C(C)C(=O)OCCCCCC` it was “inactive”; in that of `COC(=O)c1ccccc1O`, “inactive”; in that of `CS(=O)(=O)Nc1ccc([N+](=O)[O-])cc1Oc1ccccc1`, “inactive”.
As to `Cc1ccc(C(=O)O)o1`, the Potency entry was “inactive”.
Regarding `CCCCC(CC)COC(C)=O` (stereo not given), the Potency result is “inactive”.
The entry for `COCC(=O)O` is “inactive”; for `Nc1nc2ncc(CNc3ccc(C(=O)N[C@@H](CCC(=O)O)C(=O)O)cc3)nc2c(=O)[nH]1` it is “inactive”.
In the case of `S=c1nc[nH]c2nc[nH]c12` it was “inactive”; in that of `CC(C)(C)C(=O)C1C(=O)c2ccccc2C1=O`, “inactive”.
In the case of `OCC#CCO` it was “inactive”; in that of `CCCCCCCCCCC=CC1CC(=O)OC1=O` (stereo not given), “inactive”.
In the case of `CC(C)Cc1ccccc1`, the Potency result is “inactive”.
The entry for `C=C(C)C(=O)OCCCCCCCCCCCC` is “inactive”; for `OC[C@@H](O)[C@@H](O)[C@H](O)[C@@H](O)CO` it is “inactive”; for `O=c1c(-c2ccc(O)cc2)coc2cc(O)ccc12` it is “inactive”.
Turning to `CCCCCCCCCCCCOCC1CO1` (stereo not given), the Potency result was “inactive”.
In the case of `c1ccc2[nH]cnc2c1` it was “inactive”.
Take `CN(CCOc1ccc(CC2SC(=O)NC2=O)cc1)c1ccccn1` (stereo not given): the Potency result is “inactive”.
`CCCCCCOC(C)=O`: the Potency result is “inactive”.
In the case of `Cc1cc(NS(=O)(=O)c2ccc(N)cc2)no1` it was “inactive”; in that of `CC(C)(C)C1CCC(O)CC1` (stereo not given), “inactive”; in that of `NS(=O)(=O)c1cc2c(cc1Cl)NC=NS2(=O)=O`, “inactive”.

The values are drawn from PubChem BioAssay (Tox21).
